Where “and” joins values, the source holds several entries; their conditions need not be identical. Identical values can stand only once. Results filed as inconclusive are left out. Entries that show only a call come without a potency. Calls of active or inactive are those of the source. Unless noted, the call rests on the fitted dose curve; in most records, active means well fitted curve in the direction sought with a large enough effect in the repeat runs; inconclusive means weak or mixed curves; inactive means no such curve, though single readings can be large; an effect the other way counts as inactive or inconclusive.
Tests used:
[1] = biological target: Peroxisome proliferator-activated receptor delta (Homo sapiens) (UniProt Q03181); experiment: qHTS assay to identify small molecule agonists of the peroxisome proliferator-activated receptor delta (PPARd) signaling pathway (AID 743212; calls by dose curve)
Sequence of Peroxisome proliferator-activated receptor delta (Homo sapiens) (Q03181 whole entry, looked up): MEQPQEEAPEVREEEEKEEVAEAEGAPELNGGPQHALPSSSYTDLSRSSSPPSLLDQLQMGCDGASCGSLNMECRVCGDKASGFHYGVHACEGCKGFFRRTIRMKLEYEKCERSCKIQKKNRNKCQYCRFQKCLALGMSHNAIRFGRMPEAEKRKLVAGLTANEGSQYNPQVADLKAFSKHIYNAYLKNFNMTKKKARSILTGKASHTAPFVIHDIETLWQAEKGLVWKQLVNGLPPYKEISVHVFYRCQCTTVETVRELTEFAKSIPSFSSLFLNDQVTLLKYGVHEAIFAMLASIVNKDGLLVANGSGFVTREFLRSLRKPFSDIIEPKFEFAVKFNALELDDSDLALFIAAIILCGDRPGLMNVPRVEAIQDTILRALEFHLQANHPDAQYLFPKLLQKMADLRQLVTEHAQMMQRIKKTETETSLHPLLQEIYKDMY
Procedure, shortened: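 Tox21 library screened in GeneBLAzer PPARd UAS-bla HEK293H cells. After compound treatment at 37 C, a FRET-based beta-lactamase substrate was applied for 2 h and fluorescence recorded.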

[2] = qHTS assay to identify small molecule antagonists of the peroxisome proliferator-activated receptor delta (PPARd) signaling pathway - cell viability counter screen (AID 743213); further: nearly all actives have a fitted effect of over 50% in size; further: potency means the concentration at half of the fitted maximal effect
Procedure, shortened: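 Agonist-stimulated (L165041, 300 nM final) HEK293H PPARd UAS-bla cells are exposed to compounds for 17 h at 37 C, and ATP-based luminescence (CellTiter-Glo) from the same wells reports cytotoxicity.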

[3] = biological target: Peroxisome proliferator-activated receptor delta (Homo sapiens) (UniProt Q03181); experiment: qHTS assay to identify small molecule antagonists of the peroxisome proliferator-activated receptor delta (PPARd) signaling pathway (AID 743215; active means well fitted inhibition curve with a large enough effect in the signal ratio in the repeat runs, not every such curve was filed as active; the % refers to the signal ratio; further: series mostly up to about 62 µM)
Procedure, shortened: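 Plated HEK293H PPARd-bla cells rested 5 h at 37 C and 5% CO2. Compound, then agonist L165041 at 300 nM final, was added; 17 h at 37 C followed. Substrate loading, 2 h room temperature, fluorescence measured.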

[4] = biological target: Bile acid receptor (Homo sapiens) (UniProt Q96RI1); experiment: qHTS assay to identify small molecule antagonists of the farnesoid-X-receptor (FXR) signaling pathway (AID 743217; active means well fitted inhibition curve with a large enough effect in the signal ratio in the repeat runs, not every such curve was filed as active; the % refers to the signal ratio)
Sequence of Bile acid receptor (Homo sapiens) (Q96RI1 whole entry, looked up): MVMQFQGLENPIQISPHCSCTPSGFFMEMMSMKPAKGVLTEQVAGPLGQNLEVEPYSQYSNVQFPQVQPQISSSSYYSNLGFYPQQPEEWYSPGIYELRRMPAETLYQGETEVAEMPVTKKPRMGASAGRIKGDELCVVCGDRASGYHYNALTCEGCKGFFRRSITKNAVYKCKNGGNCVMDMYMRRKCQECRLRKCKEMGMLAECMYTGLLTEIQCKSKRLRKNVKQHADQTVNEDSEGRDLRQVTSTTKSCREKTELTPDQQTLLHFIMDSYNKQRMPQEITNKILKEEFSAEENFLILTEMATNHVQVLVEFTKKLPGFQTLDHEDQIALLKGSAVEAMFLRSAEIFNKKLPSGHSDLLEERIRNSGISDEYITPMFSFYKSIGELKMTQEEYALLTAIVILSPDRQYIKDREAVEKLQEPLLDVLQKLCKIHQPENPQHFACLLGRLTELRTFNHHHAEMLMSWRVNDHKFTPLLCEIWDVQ
Procedure, shortened: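 Screen of the Tox21 10K library in quantitative HTS format using FXR-UAS-bla HEK 293T reporter cells. Agonist chenodeoxycholic acid, 50 uM final, added with compounds; 16 h incubation at 37 °C; beta-lactamase FRET fluorescence measured.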

[5] = qHTS assay to identify small molecule agonists of the farnesoid-X-receptor (FXR) signaling pathway - cell viability counter screen (AID 743218); further: nearly all actives have a fitted effect of over 45% in size; further: potency means the concentration at half of the fitted maximal effect
Procedure, shortened: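 Viability of FXR-bla HEK 293T cells is measured by ATP-based CellTiter-Glo luminescence following 16 h compound treatment at 37 C and a prior 2 h room-temperature beta-lactamase substrate step.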

[6] = qHTS assay to identify small molecule antagonists of the farnesoid-X-receptor (FXR) signaling pathway - cell viability counter screen (AID 743221; active means well fitted cell-killing curve with a large enough effect in the repeat runs, not every such curve was filed as active; further: nearly all actives have a fitted effect of over 50% in size; further: potency means the concentration at half of the fitted maximal effect)
Procedure, shortened: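 Multiplexed counter screen: viability of FXR-bla HEK 293T cells under agonist stimulation by chenodeoxycholic acid (50 uM, final) and test compound for 16 h at 37 C, measured by CellTiter-Glo luminescence in the reporter wells.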

[7] = qHTS assay to identify small molecule agonists of the vitamin D receptor (VDR) signaling pathway - cell viability counter screen (AID 743224); further: nearly all actives have a fitted effect of over 50% in size; further: potency means the concentration at half of the fitted maximal effect
Procedure, shortened: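 Compounds were pin-transferred onto VDR-bla cells plated 4 h earlier; following 16 h incubation at 37C, cell viability was quantified by CellTiter-Glo luminescence after 30 min at room temperature.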

[8] = qHTS assay to identify small molecule antagonists of the vitamin D receptor (VDR) signaling pathway - cell viability counter screen (AID 743225); further: nearly all actives have a fitted effect of over 50% in size; further: potency means the concentration at half of the fitted maximal effect
Procedure, shortened: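 HEK293T VDR-bla; cpd + 1a,25-(OH)2D3 3 nM final, 16 h 37C/5% CO2; B/G FRET substrate 2 h RT; then CellTiter-Glo 30 min RT, luminescence.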

[9] = qHTS assay to identify small molecule agonists of the endoplasmic reticulum stress response signaling pathway (AID 1159516; active means well fitted activation curve with a large enough effect in the signal ratio in the repeat runs, not every such curve was filed as active; the % refers to the signal ratio)
Procedure, shortened: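 Using a HeLa line with an ESRE-driven beta-lactamase gene, agonist activity was measured by FRET substrate fluorescence (460 and 530 nm emission) after cells were treated with compounds for 5 hr at 37 C and 5% CO2.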

[10] = qHTS assay to identify small molecule agonists of the endoplasmic reticulum stress response signaling pathway - cell viability counter screen (AID 1159517; calls by dose curve)
Procedure, shortened: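 In parallel with the ESRE reporter read, cytotoxicity was scored by CellTiter-Glo luminescence (30 min, room temperature) on HeLa ESRE-bla cells dosed for 5 hr.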

[11] = qHTS assay to identify small molecule antagonists of the retinoid-related orphan receptor gamma (ROR-gamma) signaling pathway - cell viability counter screen (AID 1159520); further: nearly all actives have a fitted effect of over 50% in size; further: potency means the concentration at half of the fitted maximal effect
Procedure, shortened: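 Tet-on ROR gamma CHO cells were given compounds for 2 hr, then doxycycline hyclate at 1 uM final, and incubated 16 hr at 37 C. Viability was measured as ATP content by CellTiter-Glo luminescence.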

[12] = qHTS assay to identify small molecule agonists of the AP-1 signaling pathway - cell viability counter screen (AID 1159525; calls by dose curve; further: nearly all actives have a fitted effect of over 55% in size)
Procedure, shortened: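 Same-well cytotoxicity counter screen of the Tox21 10K library in ME-180 cells. The readout is ATP-dependent luminescence after 5 h compound treatment. Data are normalised to DMSO and tetra n-octyl ammonium bromide controls.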

[13] = qHTS assay to identify small molecule agonists of the AP-1 signaling pathway (AID 1159526; calls by dose curve; further: potency means the concentration at half of the fitted maximal effect)
[14] = qHTS assay to identify small molecule agonists of the RXR signaling pathway - cell viability counter screen (AID 1159529); further: nearly all actives have a fitted effect of over 50% in size; further: potency means the concentration at half of the fitted maximal effect
Procedure, shortened: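 Steps: seed RXR-alpha-UAS-bla HEK 293T cells in assay medium containing 2% charcoal-stripped FBS; incubate 5 hr; add compounds in DMSO; incubate 16 hr at 37 C; after the bla read, add CellTiter-Glo and read luminescence at 30 min.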

[15] = biological target: Bile acid receptor (Homo sapiens) (UniProt Q96RI1); experiment: qHTS assay to identify small molecule agonists of the farnesoid-X-receptor (FXR) signaling pathway (AID 743220; active means well fitted activation curve with a large enough effect in the signal ratio in the repeat runs, not every such curve was filed as active; the % refers to the signal ratio)
Procedure, shortened: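 FXR-UAS-bla HEK 293T cells carrying a UAS-driven beta-lactamase reporter were plated for 5 h at 37C/5% CO2, then exposed to DMSO-dissolved Tox21 10K compounds for 16 h at 37C. A LiveBLAzer B/G FRET substrate was loaded for 2 h at room temperature before fluorescence reading.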

[16] = biological target: Vitamin D3 receptor (Homo sapiens) (UniProt P11473); experiment: qHTS assay to identify small molecule agonists of the vitamin D receptor (VDR) signaling pathway (AID 743222; calls by dose curve)
Sequence of Vitamin D3 receptor (Homo sapiens) (P11473 whole entry, looked up): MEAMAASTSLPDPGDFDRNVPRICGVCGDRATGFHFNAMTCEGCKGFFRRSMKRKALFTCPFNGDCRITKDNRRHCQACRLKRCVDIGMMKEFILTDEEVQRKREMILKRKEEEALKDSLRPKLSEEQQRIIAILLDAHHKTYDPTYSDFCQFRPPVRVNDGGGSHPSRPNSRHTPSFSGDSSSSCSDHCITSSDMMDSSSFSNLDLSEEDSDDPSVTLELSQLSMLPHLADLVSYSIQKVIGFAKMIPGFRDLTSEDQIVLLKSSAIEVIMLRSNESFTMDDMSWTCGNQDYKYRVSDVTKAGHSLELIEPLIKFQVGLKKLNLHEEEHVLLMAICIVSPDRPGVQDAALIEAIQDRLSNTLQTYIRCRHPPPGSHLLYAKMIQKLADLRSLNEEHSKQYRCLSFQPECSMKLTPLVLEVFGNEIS
Procedure, shortened: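 Fluorescence from cleaved LiveBLAzer B/G FRET substrate served as readout. VDR-bla cells had been treated 16 h at 37C with test compounds in DMSO, following a 4 h settling period, and substrate was loaded for 2 h at RT.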

[17] = biological target: Retinoic acid receptor RXR-alpha (Homo sapiens) (UniProt P19793); experiment: qHTS assay to identify small molecule agonists of the RXR signaling pathway (AID 1159527; calls by dose curve; further: nearly all actives have a fitted effect of over 35% in size)
Sequence of Retinoic acid receptor RXR-alpha (Homo sapiens) (P19793 whole entry, looked up): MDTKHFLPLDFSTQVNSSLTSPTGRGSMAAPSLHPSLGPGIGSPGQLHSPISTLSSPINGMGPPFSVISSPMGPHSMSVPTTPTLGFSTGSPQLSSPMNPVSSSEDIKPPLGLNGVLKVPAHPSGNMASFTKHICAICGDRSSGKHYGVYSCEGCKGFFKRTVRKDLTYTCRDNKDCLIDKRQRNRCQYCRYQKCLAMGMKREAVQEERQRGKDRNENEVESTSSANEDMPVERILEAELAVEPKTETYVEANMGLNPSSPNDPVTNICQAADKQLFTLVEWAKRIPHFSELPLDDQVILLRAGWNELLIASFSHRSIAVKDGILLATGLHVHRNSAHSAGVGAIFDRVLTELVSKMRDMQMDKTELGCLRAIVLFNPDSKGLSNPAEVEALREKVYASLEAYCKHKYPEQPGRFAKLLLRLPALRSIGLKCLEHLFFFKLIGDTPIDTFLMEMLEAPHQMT
Procedure, shortened: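 Cells plated at 2,000/well, rested 5 hr at 37 C, pin-dosed with DMSO compound solutions, incubated 16 hr, then loaded with B/G FRET substrate for 2 hr at RT before dual-emission fluorescence reading.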

[18] = qHTS assay to identify small molecule agonists of the NFkB signaling pathway - cell viability counter screen (AID 1159515; calls by dose curve; further: series mostly up to about 61 µM; nearly all actives have a fitted effect of over 55% in size)
Procedure, shortened: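 Parallel cytotoxicity counter screen in ME-180 cells carrying an NFkB-response-element beta-lactamase reporter, 2,000 cells/well. Compound exposure lasted 5 hr at 37 C, 5% CO2. Cell viability was quantified by CellTiter-Glo luminescence.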

[19] = biological target: Nuclear receptor ROR-gamma (Homo sapiens) (UniProt P51449); experiment: qHTS assay to identify small molecule antagonists of the retinoid-related orphan receptor gamma (ROR-gamma) signaling pathway (AID 1159521; further: nearly all actives have a fitted effect of over 50% in size; further: potency means the concentration at half of the fitted maximal effect)
Procedure, shortened: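 Cells were plated, rested 4 h at 37 C, exposed to compounds for 2 h, then given 1 uM final doxycycline hyclate to induce RORγ expression. After 16 h, ONE-Glo luminescence from the ROR response element reporter was measured.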

[20] = biological target: Vitamin D3 receptor (Homo sapiens) (UniProt P11473); experiment: qHTS assay to identify small molecule antagonists of the vitamin D receptor (VDR) signaling pathway (AID 743223; active means well fitted inhibition curve with a large enough effect in the signal ratio in the repeat runs, not every such curve was filed as active; the % refers to the signal ratio)
Procedure, shortened: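 Cells carrying a VDR-driven beta-lactamase reporter (VDR-bla) were co-treated with compound and 3 nM final 1alpha,25-dihydroxyvitamin D3 for 16 h at 37C; reporter activity was measured as FRET substrate fluorescence after 2 h at room temperature.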

For `CCCN(CCC)CCc1c[nH]c2ccccc12`, the Potency [1] was “inactive”, the Potency [2] was “inactive” and the Potency [3] was “inactive”. The Potency [4] was “inactive”, the Potency [5] was “inactive” and the Potency [6] was “inactive”. The Potency [7] was “inactive”, the Potency [8] was “inactive” and the Potency [9] was “inactive”. The Potency [10] was “inactive”, the Potency [11] was “inactive” and the Potency [12] was “inactive”. The Potency [13] was 43.1 µM (active) and the Potency [14] was “inactive”.

In the case of `FC(F)(F)c1cccc(C2=CCN(CCc3ccc4ccccc4c3)CC2)c1`, the Potency [1] is reported as “inactive”, the Potency [2] is reported as “inactive” and the Potency [4] is reported as “inactive”. For the same compound, the Potency [5] was “inactive”, the outcome [15] was “inactive” and the Potency [6] was “inactive”. The Potency [16] was “inactive”, the Potency [8] was “inactive” and the Potency [9] was “inactive”. The Potency [10] was “inactive”, the Potency [11] was “inactive” and the Potency [12] was “inactive”. For the same compound, the outcome [17] was “inactive”.

In the case of `CCOCn1c(-c2ccc(Cl)cc2)c(C#N)c(Br)c1C(F)(F)F`, the Potency [2] is reported as 30.9 µM (active), the Potency [5] is reported as 12.3 µM (active) and the Potency [6] is reported as 27.5 µM (active). For the same compound, the Potency [7] was 3.47 µM (active), the Potency [8] was 4.9 µM (active) and the Potency [18] was “inactive”. For the same compound, the Potency [19] was 686 nM (active), the Potency [12] was “inactive” and the Potency [14] was 19.5 µM (active).

With `c1ccc(OCC2CO2)cc1` (stereo unspecified) the Potency [5] was “inactive”, the Potency [6] was “inactive” and the Potency [8] was “inactive”. The Potency [9] was “inactive”, the Potency [10] was “inactive” and the Potency [11] was “inactive”. For the same compound, the Potency [19] was “inactive”, the Potency [12] was “inactive” and the Potency [13] was “inactive”. For the same compound, the Potency [14] was “inactive”.

For `N#CNC#N`, the Potency [2] was “inactive”, the Potency [4] was “inactive” and the outcome [15] was “inactive”. For the same compound, the Potency [6] was “inactive”, the Potency [7] was “inactive” and the Potency [9] was “inactive”. For the same compound, the Potency [10] was “inactive”, the Potency [19] was “inactive” and the Potency [12] was “inactive”. For the same compound, the Potency [13] was “inactive”, the outcome [17] was “inactive” and the Potency [14] was “inactive”.

With `O=C(O)C1C2CCC(O2)C1C(=O)O` (stereo unspecified) the Potency [1] was “inactive”, the Potency [2] was “inactive” and the Potency [3] was “inactive”. For the same compound, the Potency [5] was “inactive”, the Potency [6] was “inactive” and the Potency [20] was “inactive”. The Potency [8] was “inactive”, the Potency [9] was “inactive” and the Potency [10] was “inactive”. The Potency [11] was 44.5 µM (active), the Potency [19] was 13.9 µM (active) and 12.5 µM (active) and the Potency [12] was “inactive”. The Potency [13] was “inactive”, the outcome [17] was “inactive” and the Potency [14] was “inactive”.

In the case of `CC(=O)[O-].[Tl+]`, the Potency [2] is reported as “inactive”, the Potency [5] is reported as “inactive” and the Potency [6] is reported as “inactive”. For the same compound, the Potency [7] was “inactive”, the Potency [8] was “inactive” and the Potency [9] was “inactive”. For the same compound, the Potency [10] was “inactive”, the Potency [11] was “inactive” and the Potency [12] was “inactive”. The Potency [13] was “inactive”.

For `COP(=O)(OC)SCn1c(=O)oc2cc(Cl)cnc21`, the Potency [1] was “inactive”, the Potency [2] was “inactive” and the Potency [6] was “inactive”. For the same compound, the Potency [18] was “inactive”, the Potency [19] was “inactive” and the Potency [12] was “inactive”. The Potency [14] was “inactive”.

In the case of `CN(C)CCc1c[nH]c2ccc(O)cc12`, the Potency [1] is reported as “inactive”, the Potency [2] is reported as “inactive” and the Potency [3] is reported as “inactive”. For the same compound, the Potency [4] was “inactive”, the Potency [5] was “inactive” and the Potency [6] was “inactive”. The Potency [8] was “inactive”, the Potency [9] was “inactive” and the Potency [10] was “inactive”. For the same compound, the Potency [11] was “inactive” and the Potency [13] was “inactive”.
